From PubChem BioAssay
The list is not random: actives were taken first. Their share in the collection is about 19%.
IL1B secr inh: qHTS for Inhibitors of Inflammasome Signaling: IL-1-beta AlphaLISA Primary Screen. THP-1 LPS/ATP IL-1B secretion, AlphaLISA, 16 h; active compounds read low. activity change, % at 57.5 µM. actives 4.7% (n = 360,000); in the data active means activity change below about -50%; inconclusive means mostly about -30% to -49%
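Secreted IL-1B measured by AlphaLISA bead assay after 16 h compound exposure of THP-1 cells; compounds (final up to 57.5 uM) added 1 h before LPS (250 ng/mL) and ATP (1.25 mM) stimulation; lower signal means less secretion.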
DT40 TDP1 no CPT: qHTS for Inhibitors of human tyrosyl-DNA phosphodiesterase 1 (TDP1): qHTS in cells in absence of CPT. DT40 Tdp1-/- hTDP1 cells, no CPT, ATP luminescence, 48 h. Potency, µM (doses to about 46.2 µM), for the others: at the highest dose activity change, negative = growth inhibition, most hits filed as inhibitors. actives 15% (n = 420,000). AID 686978, 2013; further: potency means the concentration at half of the fitted maximal effect; nearly all actives have a fitted effect of over 55% in size
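DT40 Tdp1-/-;hTDP1 cells, no CPT (DMSO vehicle only), 400 cells/well; compounds pin-transferred; ≥48 hr, 37 °C; CellTiter-Glo 30 min RT dark, luminescence read.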
DT40 TDP1 CPT: qHTS for Inhibitors of human tyrosyl-DNA phosphodiesterase 1 (TDP1): qHTS in cells in presence of CPT; chicken DT40 Tdp1-/-;hTDP1 cells + 20 nM CPT, ATP luminescence, 48 h; Potency, µM (highest dose often 46.2 µM), without a hit: at the top dose activity change, negative = growth inhibition, actives largely listed as inhibitors; actives 12% (n = 420,000); further: potency means the concentration at half of the fitted maximal effect; nearly all actives have a fitted effect of over 55% in size
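Cell growth measured by CellTiter-Glo luminescence after a minimum 48 h, 37 C compound exposure with 20 nM CPT in Tdp1-knockout DT40 cells stably expressing hTDP1, seeded 400/well; qHTS titration format.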
HT1080-NT tox: qHTS for induction of synthetic lethality in tumor cells producing 2HG: qHTS for the HT-1080-NT fibrosarcoma cell line. HT-1080-NT fibrosarcoma viability, CellTiter-Glo ATP luminescence, 48 h. Potency, µM (titrated, usually from 46.1 µM), for the others: top-dose activity, negative = less viability, usual class: cytotoxic. actives 1.6% (n = 360,000). AID 686970, 2013;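 further: NT is the 2HG producing partner of a matched IDH1 knockdown line; potency means the concentration at half of the fitted maximal effect; 0% = DMSO-treated cells and -100% = media-only wells without cells; nearly all actives have a fitted effect of over 55% in size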
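HT-1080-NT; 750 cells/well; 5% FBS RPMI; 48 h compound, 37 degrees C; CellTiter-Glo luminescence; curve fitting and curve-class assignment.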
HT1080 IDH1KD tx: qHTS for induction of synthetic lethality in tumor cells producing 2HG: qHTS for the HT-1080-IDH1KD cell line. HT-1080 IDH1 knockdown viability, ATP luminescence, 48 h. Potency, µM (titrated, usually from 46.1 µM), inactives show at the top dose activity, negative = toxicity, most hits filed as cytotoxic. actives 2% (n = 360,000);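 further: potency means the concentration at half of the fitted maximal effect; 0% = DMSO wells and -100% = cell-free medium wells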
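HT-1080-IDH1KD cells (IDH1 knocked down), 750/well in RPMI with 5% FBS, treated with compound 48 h at 37 degrees C. Viability by CellTiter-Glo luminescence, normalised to DMSO and no-cell wells; concentration-response curves classed.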
Starred values were filed as active, the others as inactive; [ ] = remark or other dose. Unless noted, the call rests on the fitted dose curve; in most records, active means well fitted curve in the direction sought with a large enough effect; inconclusive means small, poorly fitted or top-dose-only effect, or another doubt; inactive means no such curve, though single readings can be large; an effect the other way counts as inactive or inconclusive. Unless noted, on the % scale 0 is the no-effect control and ±100 the full control effect.

For CN(CC(=O)Nc1cccc(F)c1)C(=O)c1cc(S(=O)(=O)N2CCN(c3ccccc3)CC2)ccc1Cl the results were IL1B secr inh -27, DT40 TDP1 no CPT 13µM*, DT40 TDP1 CPT 16µM*, HT1080-NT tox 2%[9.24 µM] and HT1080 IDH1KD tx -14%.
`O=C(c1cnc(Cl)c(Cl)c1)N1CCN(S(=O)(=O)c2cccs2)CC1` gave IL1B secr inh 8, DT40 TDP1 no CPT -3%, DT40 TDP1 CPT -25%, HT1080-NT tox 0% and HT1080 IDH1KD tx 5%.
O=S(=O)(c1ccc(Cl)cc1)c1snnc1-c1ccccc1 was read as IL1B secr inh -115*, DT40 TDP1 no CPT 4.1µM*, DT40 TDP1 CPT 5.2µM*, HT1080-NT tox 12µM* and HT1080 IDH1KD tx 7.3µM*.
For CCc1ccc(-n2c(=O)c3ccccc3n(CC(=O)C(C)(C)C)c2=O)cc1 the results were IL1B secr inh 0, DT40 TDP1 no CPT 18µM*, DT40 TDP1 CPT inconclusive, HT1080-NT tox 2% and HT1080 IDH1KD tx 3%.
`Cc1ccc(NC(=O)CN2C(=O)CCc3cc(S(=O)(=O)N4CCOCC4)ccc32)c(C)c1` gave DT40 TDP1 no CPT -15% and DT40 TDP1 CPT -18%.
Screening Cc1ccc(-n2c(O)c(C=NC3CCS(=O)(=O)C3)c3ccccc3c2=O)cc1 (stereo unspecified) returned IL1B secr inh -11, DT40 TDP1 no CPT -14%, DT40 TDP1 CPT inconclusive, HT1080-NT tox 3%[9.24 µM] and HT1080 IDH1KD tx -18%.
Screening CCCCCNC(=O)c1nc(-c2c(F)cccc2F)oc1-c1ccccc1 returned IL1B secr inh -15, DT40 TDP1 no CPT 21µM*, DT40 TDP1 CPT inconclusive, HT1080-NT tox -11% and HT1080 IDH1KD tx -6%.
CCn1ncc(C2=NOC(C(=O)Nc3cccc(C(C)=O)c3)C2)c1C (stereo unspecified) was read as IL1B secr inh -14, DT40 TDP1 no CPT 21µM*, DT40 TDP1 CPT inconclusive, HT1080-NT tox 0% and HT1080 IDH1KD tx -23%.
For COc1ccc(-c2ccc(CN3C(C)C(=O)N(Cc4cn(CCC5OCCO5)nn4)CCS3(=O)=O)cc2)cn1 (stereo unspecified) the results were IL1B secr inh 20, DT40 TDP1 no CPT 21µM*, DT40 TDP1 CPT inconclusive, HT1080-NT tox -1% and HT1080 IDH1KD tx -9%.
CCCCc1ccc(NC(=O)Cn2cnc3c2c(=O)n(C)c(=O)n3C)cc1 was read as DT40 TDP1 no CPT -22% and DT40 TDP1 CPT -19%.
`CC(C)C[C@H](NC(=O)c1nc[nH]c1C(=O)NCC(=O)OC(C)(C)C)C(=O)OCc1ccccc1` gave IL1B secr inh 32, DT40 TDP1 no CPT inconclusive, DT40 TDP1 CPT inconclusive, HT1080-NT tox 1% and HT1080 IDH1KD tx 0%.
`Cc1cccc(C(=O)N/N=C/c2ccc(OCC(=O)N3CCCCC3)cc2)c1` gave IL1B secr inh 10, DT40 TDP1 no CPT 2%, DT40 TDP1 CPT inconclusive, HT1080-NT tox 1% and HT1080 IDH1KD tx -2%.
`COc1ccc(OC)c(NS(=O)(=O)c2ccc(-n3cccn3)cc2)c1` gave IL1B secr inh 13, DT40 TDP1 no CPT 10µM*, DT40 TDP1 CPT inconclusive, HT1080-NT tox -29% and HT1080 IDH1KD tx -24%.
For Fc1cc(Br)ccc1NC(=S)Nc1ccccc1 the results were IL1B secr inh 0, DT40 TDP1 no CPT inconclusive, DT40 TDP1 CPT -8%, HT1080-NT tox 18% and HT1080 IDH1KD tx 16%.
For Cc1ccc(-c2ccc(/C=N\NC(=O)c3cc4c(ccc5ccccc54)o3)o2)cc1[N+](=O)[O-] the results were IL1B secr inh 25, DT40 TDP1 no CPT 9.2µM*, DT40 TDP1 CPT 10µM*, HT1080-NT tox inconclusive and HT1080 IDH1KD tx 24%.
`COc1ccc(C2SCCN2C(=S)Nc2cccc(Cl)c2)cc1` (stereo unspecified) gave IL1B secr inh -26, DT40 TDP1 no CPT 16µM*, DT40 TDP1 CPT inconclusive, HT1080-NT tox -16% and HT1080 IDH1KD tx -6%.
CCOC(=O)c1scc(-c2ccc(C)cc2)c1S(=O)(=O)Nc1cccc(CC)c1 was read as DT40 TDP1 no CPT 13µM* and DT40 TDP1 CPT 12µM*.
Screening CC(C)C(=O)Nc1cccc(-c2cn3ccccc3n2)c1 returned IL1B secr inh 0, DT40 TDP1 no CPT 1%, DT40 TDP1 CPT -9%, HT1080-NT tox 16% and HT1080 IDH1KD tx 17%.
For COc1ccc(C(=O)Nc2ccccc2N2CCOCC2)cc1Br the results were IL1B secr inh -20, DT40 TDP1 no CPT inconclusive, DT40 TDP1 CPT inconclusive, HT1080-NT tox 11% and HT1080 IDH1KD tx 7%.
CCCCn1c(N)c(N(CCOC)C(=O)COC(=O)CCOc2ccccc2)c(=O)[nH]c1=O was read as IL1B secr inh 12, DT40 TDP1 no CPT 18%, DT40 TDP1 CPT 17%, HT1080-NT tox 5% and HT1080 IDH1KD tx 8%.
`COc1ccccc1-c1cccc([C@@H]2C[C@H]3[C@H](CON3C)CN2S(=O)(=O)c2ccccc2C)c1` gave IL1B secr inh -8, DT40 TDP1 no CPT 21µM*, DT40 TDP1 CPT 15µM*, HT1080-NT tox 0% and HT1080 IDH1KD tx 1%.
CCC(=O)N1CCCc2cc(S(=O)(=O)N3CCC(C(=O)NC4CCCCC4)CC3)ccc21 was read as DT40 TDP1 no CPT -20% and DT40 TDP1 CPT -3%.
C=CCN(c1ccccc1)S(=O)(=O)c1ccc2c(c1)oc(=O)n2C was read as IL1B secr inh 1, DT40 TDP1 no CPT -7%, DT40 TDP1 CPT inconclusive, HT1080-NT tox 0% and HT1080 IDH1KD tx -14%.
Screening CCC1C(=O)NCCN1Cc1ccc2c(c1)CN(Cc1ccc(OC)cc1OC)CCO2 (stereo unspecified) returned DT40 TDP1 no CPT inconclusive and DT40 TDP1 CPT 15%[9.04 µM].
For COc1cccc2c1nc(C)c1cc(C)oc12 the results were IL1B secr inh -2, DT40 TDP1 no CPT inconclusive, DT40 TDP1 CPT -24%, HT1080-NT tox -7% and HT1080 IDH1KD tx 0%.
Screening CCOc1ccc(C=Nc2ccc(/C=C/c3ccnc4ccccc34)cc2)cc1OCC returned DT40 TDP1 no CPT 10µM* and DT40 TDP1 CPT 16µM*.
Screening NC(=O)C1CCN(C2=C(NS(=O)(=O)c3ccccc3)C(=O)c3ccccc3C2=O)CC1 returned IL1B secr inh 36, DT40 TDP1 no CPT inconclusive, DT40 TDP1 CPT -24%, HT1080-NT tox -2% and HT1080 IDH1KD tx -21%.
For COc1ccc(N(C(=O)c2ccco2)C(C(=O)NC2CCCCC2)c2ccccc2)cc1 (stereo unspecified) the results were IL1B secr inh 1, DT40 TDP1 no CPT 26µM*, DT40 TDP1 CPT 16µM*, HT1080-NT tox 2% and HT1080 IDH1KD tx -1%.
O=C(NC(c1ccc(F)cc1)c1ccc2ccccc2n1)C1CCN(CCOc2ccc(Cl)cc2)CC1 (stereo unspecified) was read as IL1B secr inh -27, DT40 TDP1 no CPT 21µM*, DT40 TDP1 CPT 21µM*, HT1080-NT tox inconclusive and HT1080 IDH1KD tx 21µM*.
